PubChem BioAssay
Results filed as inconclusive are left out. Calls of active or inactive are those of the source.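 How the source made its calls, unless noted: active means GFP response above 150% of the DMSO control; inconclusive means fewer than 70 events counted in any yeast strain; inactive means the rest.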

Experiments:
[1] = hit retest on RPL19A-GFP reporter strain – cell-based, S. cerevisiae, flow cytometry, cherry picks, mother/daughter gates, confirmation (AID 2270;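 active means GFP response below 50% of the DMSO control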); details: 3 h, at 10 µM, stronger effect = lower value, 100 = same GFP as DMSO wells
[2] = yeast TOR pathway reporter LAP4-GFP change – cell-based, cherry picks, flow cytometry, mother/daughter gates, confirmation (AID 2271);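 further: ratio of sample to DMSO plate mean so 100% equals DMSO level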; details: S. cerevisiae LAP4-GFP strain, 3 h, at 10 µM, stronger effect = higher value
[3] = TOR pathway CIT2 reporter hit retest – S. cerevisiae, GFP fusion, cherry picks, mother/daughter gates, confirmation (AID 2274;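 active means GFP response above 150% of the DMSO level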); details: S. cerevisiae CIT2-GFP strain, flow cytometry, 3 h, at 10 µM, stronger effect = higher value
[4] = rapamycin-like changes in RPL19A-GFP expression – cell-based, S. cerevisiae, multiplex flow cytometry, primary screen (AID 1862; in the data active means percent of DMSO control GFP below about 86%;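 further: lower values mimic rapamycin by blocking the RPL19A rise seen in DMSO cells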); details: S. cerevisiae RPL19A-GFP strain, flow cytometry fluorescence, 3 h; at 10 µM; stronger effect = lower value
[5] = TOR pathway GLN3 branch reporter MEP2-GFP changes – S. cerevisiae, multiplex flow cytometry, primary screen (AID 1867;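 active means GFP response, as percent of the DMSO control, above the screen-wide mean plus 3 SD, about 139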;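 further: median GFP channel fluorescence of barcode-gated MEP2-GFP cells measured by flow cytometry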); details: S. cerevisiae MEP2-GFP strain, 3 h, at 10 µM, stronger effect = higher value
[6] = TOR pathway RTG branch CIT2 reporter changes – S. cerevisiae, GFP fusion, multiplex flow cytometry, primary screen (AID 1870;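 active means percent response above a set limit, the screen-wide mean plus 3 SD, cut at about 130% in these data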;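 further: barcoded CIT2-GFP strain pooled with four other GFP strains with rapamycin as positive control; median GFP fluorescence per well over plate mean of DMSO wells so 100% = DMSO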); details: S. cerevisiae CIT2-GFP expression, 3 h, at 10 µM, stronger effect = higher value
[7] = TOR pathway LAP4-GFP level changes – S. cerevisiae, multiplex flow cytometry, primary screen (AID 1873;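 active means GFP signal, as percent of the solvent control, above the screen mean plus 3 SD, about 149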); details: S. cerevisiae LAP4-GFP expression, 3 h, at 10 µM, stronger effect = higher value
[8] = reduced mouse 2C T cell binding to pMHC/ICAM-1 vesicles – MLPCN validation set, flow cytometry, LFA-1/ICAM-1 modulator project, pilot screen (AID 2523;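 active means response below a set limit, under 55% cells CD8-positive and vesicle-bound, and CD8 cells' 90th-percentile brightness under 279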;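 on vesicle binding response: mean PE anti-B7-1 fluorescence of CD8+ cells relative to row control; 100% = QL9-loaded vesicles with DMSO vehicle in the same plate row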); details: 2C mouse CD8+ T cells, at 7 µM, stronger effect = lower value; double positive events: measured here: CD8+/vesicle+ event percentage
[9] = molecular target: Integrin beta-1 (Homo sapiens) + Integrin alpha-4 (Homo sapiens) (UniProt P13612+P05556); experiment: alpha4beta1 integrin LIBS antibody binding reduction – U937 cells, HUTS-21 mAb, flow cytometry, validation set, VLA-4 allosteric modulator project, pilot screen (AID 2674;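 active means inhibition above 50%, about 3 SD of the validation set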;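 further: antibody binding induced by the VLA-4 ligand LDV present at three times its Kd; 0% = LDV ligand with antibody and no compound and 100% = antibody without LDV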); details: HUTS-21 LIBS mAb binding, at 6.7 µM, stronger effect = higher value
[10] = calorie-restriction mimetic ROS inhibitors, yeast – validation compound set, pilot screen (AID 2706;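 active means superoxide response below 65% of plate, a cut near 3 SD across the whole screen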;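 further: yeast exposed to compound for one week at 30 degrees C before staining; 100% = mean of all compound wells on the same plate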); details: S. cerevisiae aging, superoxide DHE fluorescence; at 10 µM; stronger effect = lower value
[11] = molecular target: Beta-adrenergic receptor kinase 1 (Homo sapiens) (UniProt P25098); experiment: GRK2 binders displacing RNA aptamer, biochemical, validation, human GRK2, bead flow cytometry (AID 488806;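 active means aptamer binding inhibition above 30%, about 3 SD of noise from non-fluorescent compounds; inactive means inhibition at or below 30%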); details: bead-bound GRK2, FAM-aptamer displacement, at 10 µM, stronger effect = higher value
[12] = molecular target: AP-2 complex subunit beta (Homo sapiens) (UniProt P63010); experiment: beta-arrestin/AP2 interaction blockers – biochemical, validation set, GST-AP2 beads, flow cytometry, pilot screen (AID 504541;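 active means inhibition above 54%, about 3 SD of non-fluorescent compounds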;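 further: AP2 carries R879A mutation and is captured from E. coli lysate; bead-bound FITC arrestin peptide fluorescence measuring arrestin peptide binding to AP2; 0% = DMSO wells and 100% = excess unlabeled arrestin peptide control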); details: FITC arrestin peptide, at 10 µM, stronger effect = higher value
[13] = cytosolic pH regulators acting via V-ATPase – S. cerevisiae, pHLuorin, HTS validation (AID 504600; in the data active means response above about 15%;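 further: plate controls were DMSO for no effect and reference compound for full effect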); details: V-ATPase proton transport, at 10 µM, stronger effect = higher value
[14] = test system: anti-desmoglein-3 scFv antibody binding to human DSG3; experiment: blockers of pathogenic pemphigus antibody–desmoglein-3 binding – biochemical, validation compound set, bead-based, flow cytometry, pilot screen (AID 588368;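 active means binding below the plate cutoff, the plate median minus 3 SD, with a reading above zero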;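 further: signal is the median channel fluorescence of bead-bound GFP antibody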); details: Protein G beads, DSG3-Fc, scFv-GFP binding, at 10 µM, stronger effect = lower value
[15] = test system: Botulinum neurotoxin type F light chain protease (Clostridium botulinum); experiment: Clostridium botulinum type F light chain protease inhibitors, microsphere substrate cleavage, validation (AID 588459; call rule not given here); details: multiplex microsphere protease substrate cleavage assay, flow cytometry; at 10 µM; stronger effect = higher value
[16] = molecular target: Botulinum neurotoxin type A (Clostridium botulinum) (UniProt P0DPI0); experiment: BoNT/A light chain protease inhibitors, biochemical, multiplex microsphere flow cytometry, validation set (AID 588460; call rule not given here); details: at 10 µM, stronger effect = higher value
[17] = molecular target: Lethal factor (Bacillus anthracis) (UniProt P15917); experiment: Bacillus anthracis lethal factor inhibition, microsphere flow cytometry protease assay, validation at 10 µM (AID 588461; call rule not given here); details: multiplex microsphere protease cleavage assay, stronger effect = higher value
[18] = Nile Red efflux blockade in pump-expressing yeast – validation compound set, multiplex, phenotypic, pilot screen (AID 588506;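 active means efflux inhibition above 0.42, the validation set average plus 4 SD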;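 further: Nile Red retained in cells so higher fluorescence means more efflux inhibition; 0 = negative control wells and 1 = enniatin B 25 µM full block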); details: S. cerevisiae pump-expressing triplex, Nile Red efflux flow cytometry; at 10 µM; stronger effect = higher value
[19] = molecular target: ATP-binding cassette sub-family B member 6 (Homo sapiens) (UniProt Q9NP58); experiment: blockers of ABCB6-driven porphyrin uptake – K562-ABCB6 cells, flow cytometry, validation set, pilot screen (AID 588550;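 active means inhibition above the screen-wide mean plus 3 SD, about 51%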;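 further: 0% = DMSO wells and 100% = benzethonium chloride 70 µM positive control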); details: K562-ABCB6 porphyrin accumulation, 1 h, at 10 µM, stronger effect = higher value
[20] = AML differentiation inducers, ER-HoxA9 marrow cells – cell-based, GFP/MAC1 double positive, flow cytometry, validation set, primary screen (AID 588685;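 active means differentiation response of at least 50%, scaled between solvent and reference control, from cells with both markers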;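 further: compound exposure lasts four days before antibody staining and flow analysis; 0% = DMSO wells and 100% = 5 µM fulvestrant positive control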); details: stronger effect = higher value
[21] = measured here: daughter cell gate
[22] = measured here: mother cell gate
[23] = measured here: daughter cell gate response
[24] = measured here: mother cell gate response

AP-2 complex subunit beta (Homo sapiens), sequence (P63010 whole entry, looked up, one chain of several): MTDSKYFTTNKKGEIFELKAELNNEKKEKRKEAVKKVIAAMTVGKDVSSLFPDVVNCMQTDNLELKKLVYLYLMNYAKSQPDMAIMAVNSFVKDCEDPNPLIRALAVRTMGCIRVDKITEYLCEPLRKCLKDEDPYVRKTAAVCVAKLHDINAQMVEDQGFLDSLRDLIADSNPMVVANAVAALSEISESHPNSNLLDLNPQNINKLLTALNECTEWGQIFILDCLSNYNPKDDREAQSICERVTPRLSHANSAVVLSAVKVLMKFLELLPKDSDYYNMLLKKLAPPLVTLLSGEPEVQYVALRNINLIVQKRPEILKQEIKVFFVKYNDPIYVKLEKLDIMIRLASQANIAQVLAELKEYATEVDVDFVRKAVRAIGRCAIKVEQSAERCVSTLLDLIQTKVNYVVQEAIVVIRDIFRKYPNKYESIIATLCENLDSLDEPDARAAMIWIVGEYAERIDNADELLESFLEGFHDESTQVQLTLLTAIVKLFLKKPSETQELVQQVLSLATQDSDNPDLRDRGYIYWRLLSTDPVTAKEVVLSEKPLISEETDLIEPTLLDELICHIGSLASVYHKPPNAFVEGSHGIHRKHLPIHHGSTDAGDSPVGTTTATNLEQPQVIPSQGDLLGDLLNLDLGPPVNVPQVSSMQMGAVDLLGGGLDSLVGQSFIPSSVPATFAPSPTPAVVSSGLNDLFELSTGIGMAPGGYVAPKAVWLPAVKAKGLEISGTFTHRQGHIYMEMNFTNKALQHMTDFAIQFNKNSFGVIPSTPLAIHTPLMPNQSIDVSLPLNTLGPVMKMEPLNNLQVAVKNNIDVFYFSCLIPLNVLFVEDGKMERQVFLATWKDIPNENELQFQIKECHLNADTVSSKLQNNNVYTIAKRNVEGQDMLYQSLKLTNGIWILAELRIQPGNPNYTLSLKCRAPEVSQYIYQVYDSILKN
Integrin beta-1 (Homo sapiens) + Integrin alpha-4 (Homo sapiens), sequence (P05556 whole entry, looked up): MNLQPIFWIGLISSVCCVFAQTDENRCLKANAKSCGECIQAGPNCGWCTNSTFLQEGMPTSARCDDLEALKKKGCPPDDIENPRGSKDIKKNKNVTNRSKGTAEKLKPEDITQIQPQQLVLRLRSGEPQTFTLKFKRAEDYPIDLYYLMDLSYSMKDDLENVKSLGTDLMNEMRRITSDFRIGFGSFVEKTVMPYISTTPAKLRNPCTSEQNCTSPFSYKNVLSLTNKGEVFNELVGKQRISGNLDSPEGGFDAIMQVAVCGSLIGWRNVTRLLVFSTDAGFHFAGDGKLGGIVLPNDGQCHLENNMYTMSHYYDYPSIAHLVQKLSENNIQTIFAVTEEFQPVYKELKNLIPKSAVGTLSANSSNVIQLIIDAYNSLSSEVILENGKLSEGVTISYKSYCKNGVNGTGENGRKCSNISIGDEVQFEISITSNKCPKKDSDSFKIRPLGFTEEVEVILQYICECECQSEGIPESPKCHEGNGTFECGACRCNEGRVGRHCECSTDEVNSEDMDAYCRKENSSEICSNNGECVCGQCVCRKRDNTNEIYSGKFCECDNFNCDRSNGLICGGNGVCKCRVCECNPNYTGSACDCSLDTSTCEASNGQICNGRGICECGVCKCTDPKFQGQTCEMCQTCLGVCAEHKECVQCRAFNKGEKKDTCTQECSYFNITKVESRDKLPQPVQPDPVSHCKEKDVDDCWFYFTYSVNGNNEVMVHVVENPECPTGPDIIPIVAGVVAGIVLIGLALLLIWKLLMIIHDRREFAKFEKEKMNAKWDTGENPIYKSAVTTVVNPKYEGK
Integrin beta-1 (Homo sapiens) + Integrin alpha-4 (Homo sapiens), sequence (P13612 whole entry, looked up): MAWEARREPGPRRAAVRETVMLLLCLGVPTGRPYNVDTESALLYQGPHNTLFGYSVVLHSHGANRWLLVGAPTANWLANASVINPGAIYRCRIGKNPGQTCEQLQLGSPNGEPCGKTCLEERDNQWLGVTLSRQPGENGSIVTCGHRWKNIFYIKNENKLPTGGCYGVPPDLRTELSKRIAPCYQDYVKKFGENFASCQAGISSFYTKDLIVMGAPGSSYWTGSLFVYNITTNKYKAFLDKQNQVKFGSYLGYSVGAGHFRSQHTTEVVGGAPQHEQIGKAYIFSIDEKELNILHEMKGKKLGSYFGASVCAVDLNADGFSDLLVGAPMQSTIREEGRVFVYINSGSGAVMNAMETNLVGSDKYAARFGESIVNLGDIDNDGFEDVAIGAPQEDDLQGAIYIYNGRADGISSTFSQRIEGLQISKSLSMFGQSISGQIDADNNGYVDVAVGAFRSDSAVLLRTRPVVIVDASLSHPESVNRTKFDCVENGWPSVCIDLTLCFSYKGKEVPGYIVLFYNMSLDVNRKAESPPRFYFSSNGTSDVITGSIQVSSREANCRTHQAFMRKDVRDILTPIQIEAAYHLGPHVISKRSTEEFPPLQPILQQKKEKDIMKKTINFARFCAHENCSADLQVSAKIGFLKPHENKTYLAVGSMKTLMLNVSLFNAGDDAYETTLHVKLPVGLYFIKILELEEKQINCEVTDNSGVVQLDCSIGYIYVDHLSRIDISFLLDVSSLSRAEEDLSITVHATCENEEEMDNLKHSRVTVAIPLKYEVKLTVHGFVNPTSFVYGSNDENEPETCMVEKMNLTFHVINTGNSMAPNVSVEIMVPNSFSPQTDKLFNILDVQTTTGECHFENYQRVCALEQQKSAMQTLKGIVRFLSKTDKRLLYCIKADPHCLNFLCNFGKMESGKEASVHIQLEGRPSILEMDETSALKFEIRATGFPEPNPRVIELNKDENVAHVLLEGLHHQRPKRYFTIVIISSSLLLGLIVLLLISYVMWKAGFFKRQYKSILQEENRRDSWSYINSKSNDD
Beta-adrenergic receptor kinase 1 (Homo sapiens), sequence (P25098 whole entry, looked up): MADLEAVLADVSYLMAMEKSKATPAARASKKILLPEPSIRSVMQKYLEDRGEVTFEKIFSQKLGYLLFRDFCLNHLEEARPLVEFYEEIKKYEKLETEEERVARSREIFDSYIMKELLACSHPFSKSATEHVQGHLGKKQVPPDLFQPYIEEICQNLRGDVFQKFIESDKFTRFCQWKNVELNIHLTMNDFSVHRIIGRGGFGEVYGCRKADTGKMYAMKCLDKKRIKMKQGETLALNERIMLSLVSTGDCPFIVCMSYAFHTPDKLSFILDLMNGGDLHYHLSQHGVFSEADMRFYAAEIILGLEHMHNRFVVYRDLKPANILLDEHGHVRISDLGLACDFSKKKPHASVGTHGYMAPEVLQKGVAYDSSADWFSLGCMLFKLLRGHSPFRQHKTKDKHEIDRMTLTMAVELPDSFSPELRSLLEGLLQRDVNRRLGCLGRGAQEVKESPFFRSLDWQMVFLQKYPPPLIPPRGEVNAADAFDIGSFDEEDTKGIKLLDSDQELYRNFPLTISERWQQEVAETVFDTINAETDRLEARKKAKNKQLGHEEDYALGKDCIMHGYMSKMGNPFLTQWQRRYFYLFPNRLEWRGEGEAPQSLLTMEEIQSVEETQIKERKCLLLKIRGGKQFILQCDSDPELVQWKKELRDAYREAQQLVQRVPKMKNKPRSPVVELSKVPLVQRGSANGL
Botulinum neurotoxin type A (Clostridium botulinum), sequence (P0DPI0 whole entry, looked up): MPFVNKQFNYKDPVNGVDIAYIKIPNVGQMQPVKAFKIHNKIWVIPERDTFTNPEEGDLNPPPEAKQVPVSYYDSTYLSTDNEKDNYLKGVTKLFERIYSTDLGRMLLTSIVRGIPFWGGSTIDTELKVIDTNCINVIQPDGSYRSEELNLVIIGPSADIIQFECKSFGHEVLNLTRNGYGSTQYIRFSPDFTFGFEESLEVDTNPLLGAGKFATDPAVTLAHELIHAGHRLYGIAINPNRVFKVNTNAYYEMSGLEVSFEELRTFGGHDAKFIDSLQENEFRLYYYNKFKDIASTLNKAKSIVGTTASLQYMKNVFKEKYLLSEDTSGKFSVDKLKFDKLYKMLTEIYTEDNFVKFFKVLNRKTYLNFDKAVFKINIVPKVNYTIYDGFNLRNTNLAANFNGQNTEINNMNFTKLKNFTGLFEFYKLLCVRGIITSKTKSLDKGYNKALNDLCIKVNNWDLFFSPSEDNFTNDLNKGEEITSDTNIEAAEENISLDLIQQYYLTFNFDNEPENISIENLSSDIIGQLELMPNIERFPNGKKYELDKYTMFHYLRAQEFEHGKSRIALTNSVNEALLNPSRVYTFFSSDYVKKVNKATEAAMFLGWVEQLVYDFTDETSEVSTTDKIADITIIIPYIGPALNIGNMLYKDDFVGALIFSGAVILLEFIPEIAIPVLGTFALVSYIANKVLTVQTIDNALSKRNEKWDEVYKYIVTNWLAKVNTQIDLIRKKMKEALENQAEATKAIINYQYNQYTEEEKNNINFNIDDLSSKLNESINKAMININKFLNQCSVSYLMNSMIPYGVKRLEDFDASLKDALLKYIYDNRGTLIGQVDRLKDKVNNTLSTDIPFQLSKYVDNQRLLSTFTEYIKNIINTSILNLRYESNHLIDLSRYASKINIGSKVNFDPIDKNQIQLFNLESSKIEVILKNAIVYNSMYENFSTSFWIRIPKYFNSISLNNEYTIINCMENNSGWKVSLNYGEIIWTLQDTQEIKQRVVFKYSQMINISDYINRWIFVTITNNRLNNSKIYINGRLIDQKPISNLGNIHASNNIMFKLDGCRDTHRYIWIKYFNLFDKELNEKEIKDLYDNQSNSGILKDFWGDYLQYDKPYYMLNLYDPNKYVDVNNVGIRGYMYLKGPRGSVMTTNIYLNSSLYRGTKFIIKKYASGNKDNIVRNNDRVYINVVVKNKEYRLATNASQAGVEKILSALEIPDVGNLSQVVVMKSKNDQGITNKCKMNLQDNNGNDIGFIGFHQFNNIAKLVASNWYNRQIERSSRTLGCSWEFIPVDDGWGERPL

O=C1NC(=O)N(c2ccccc2)C(=O)/C1=C/c1ccc(Sc2ccccc2)o1
GFP response vs DMSO [1]: 99.7% (inactive)
GFP response vs DMSO [1, 21]: 98.5%
GFP response vs DMSO [1, 22]: 95.2%
GFP response relative to DMSO [2]: 177% (active)
GFP response relative to DMSO [2, 23]: 135%
GFP response relative to DMSO [2, 24]: 170%
GFP response, % of DMSO [3]: 89.2% (inactive)
GFP response, % of DMSO [3, 21]: 98.3%
GFP response, % of DMSO [3, 22]: 79.3%

Nc1ccc(N=Nc2ccccc2)cc1
GFP response vs DMSO [1]: 98.4% (inactive)
GFP response vs DMSO [1, 21]: 98.4%
GFP response vs DMSO [1, 22]: 96.2%
GFP response relative to DMSO [2]: 110% (inactive)
GFP response relative to DMSO [2, 23]: 106%
GFP response relative to DMSO [2, 24]: 111%
GFP response, % of DMSO [3]: 100% (inactive)
GFP response, % of DMSO [3, 21]: 93.8%
GFP response, % of DMSO [3, 22]: 99.3%

O=[N+]([O-])c1ccc(N2CCNCC2)cc1Sc1ccccn1
GFP response vs DMSO [1]: 98.4% (inactive)
GFP response vs DMSO [1, 21]: 98.4%
GFP response vs DMSO [1, 22]: 99.4%
GFP response relative to DMSO [2]: 91.4% (inactive)
GFP response relative to DMSO [2, 23]: 92.5%
GFP response relative to DMSO [2, 24]: 91.1%
GFP response, % of DMSO [3]: 96.5% (inactive)
GFP response, % of DMSO [3, 21]: 96.5%
GFP response, % of DMSO [3, 22]: 95.5%

COc1cc(/C=C/C(=O)c2c(O)n(CCc3ccccc3)c(=O)[nH]c2=O)ccc1O
GFP response vs DMSO [1]: 103% (inactive)
GFP response vs DMSO [1, 21]: 104%
GFP response vs DMSO [1, 22]: 103%
GFP response relative to DMSO [2]: 90% (inactive)
GFP response relative to DMSO [2, 23]: 90.4%
GFP response relative to DMSO [2, 24]: 88.9%
GFP response, % of DMSO [3]: 115% (inactive)
GFP response, % of DMSO [3, 21]: 114%
GFP response, % of DMSO [3, 22]: 112%

Cc1cc(C=C2C(=O)N(C)C(=S)N(C)C2=O)c(C)n1-c1ccncc1
GFP response vs DMSO [1]: 92.8% (inactive)
GFP response vs DMSO [1, 21]: 91.1%
GFP response vs DMSO [1, 22]: 88.6%
GFP response relative to DMSO [2]: 114% (inactive)
GFP response relative to DMSO [2, 23]: 108%
GFP response relative to DMSO [2, 24]: 117%
GFP response, % of DMSO [3]: 69.1% (inactive)
GFP response, % of DMSO [3, 21]: 70.3%
GFP response, % of DMSO [3, 22]: 64.4%

CC12CN3CC(C)(CN(C1)C3c1cccnc1)C2=O (stereo unspecified)
percent of DMSO control GFP [4]: 95.2% (inactive)
GFP response vs DMSO [5]: 117% (inactive)
percent response of DMSO control [6]: 97.9% (inactive)
GFP response vs DMSO [7]: 81.4% (inactive)
double positive events [8]: 58%
vesicle binding response [8]: 174% (inactive)
inhibition [9]: 8.4% (inactive)
superoxide response (% of plate) [10]: 108% (inactive)
aptamer binding inhibition [11]: 4% (inactive)
inhibition [12]: -8.61% (inactive)
response [13]: 0.14% (inactive)
binding (% of control) [14]: 95.4% (inactive)
inhibition [15]: -1.6% (inactive)
inhibition [16]: 0.6% (inactive)
inhibition [17]: 9.9% (inactive)
efflux inhibition (fraction of control) [18]: 0.3 (inactive)
inhibition [19]: 7% (inactive)
differentiation response [20]: -3.28% (inactive)

CN1C(=O)C(=Cc2ccc(SC3CCCCC3)o2)C(=O)N(C)C1=O
GFP response vs DMSO [1]: 95.8% (inactive)
GFP response vs DMSO [1, 21]: 98.3%
GFP response vs DMSO [1, 22]: 92.3%
GFP response relative to DMSO [2]: 143% (inactive)
GFP response relative to DMSO [2, 23]: 134%
GFP response relative to DMSO [2, 24]: 150%
GFP response, % of DMSO [3]: 83.5% (inactive)
GFP response, % of DMSO [3, 21]: 84.1%
GFP response, % of DMSO [3, 22]: 77.8%

C#CCOc1cc(C2C3=C(COC3=O)Nc3cc4c(cc32)OCO4)ccc1OC (stereo unspecified)
GFP response vs DMSO [1]: 102% (inactive)
GFP response vs DMSO [1, 21]: 100%
GFP response vs DMSO [1, 22]: 103%
GFP response relative to DMSO [2]: 113% (inactive)
GFP response relative to DMSO [2, 23]: 106%
GFP response relative to DMSO [2, 24]: 114%
GFP response, % of DMSO [3]: 107% (inactive)
GFP response, % of DMSO [3, 21]: 103%
GFP response, % of DMSO [3, 22]: 107%
